Consider 107 compounds from ChEMBL document CHEMBL4513216, “Probing the Open Global Health Chemical Diversity Library for Multistage-Active Starting Points for Next-Generation Antimalarials” (ACS Infect Dis, 2020).

Hit rate of the full screen: of about 69,000 compounds, about 8,600 (12%) showed an effect of 50% or more. The sample holds strong results, similar compounds and a random draw of the others, so the mix is not that of the screen.

For this assay, the system named is Plasmodium berghei. The experiment in a line: Screen against P. berghei liver stage (PbLuc), transformed with Luciferase, at 10uM. In kind it is functional, HepG2. The conditions noted are these: tested at 10 uM.
As for `O=C(c1ccccc1)N1C[C@H]2CC[C@@H](C1)N(C(=O)CN1CCOCC1)C2`, the INHIBITION amounted to 0.897%. The value for `CCn1ncc(Nc2[nH]cnc3nc(C)nc2-3)c1C` was 9%. The same measure for `Cc1ccc(CN2CCO[C@H]3[C@@H](OCc4cccnc4)CC[C@@H]32)o1`: 15.6%. The same measure for `CC(C)n1nc2c(cc1=O)CN(CCOc1cccc(C#N)c1)CC2`: 23.1%; for `Cc1c(C2CCCN(C(=O)Cc3ccccn3)C2)n2c(nc1=O)CCC2` (configuration not stated): 34.1%; for `COC(=O)[C@@H]1C[C@H](NC(=O)Cn2c(=O)cc(C)c3ccccc32)CN1C`: -4.4%. For `Cc1nc(CN2CCC3(CCN(C(=O)c4ccoc4C)CC3)C2)cs1`, the INHIBITION was found to be 66.2%. In the case of `CS(=O)(=O)c1ccc(NC(=O)NCc2ccc3c(c2)CCC3)cn1`, the INHIBITION is 24%. In the case of `CNC(=O)COC(=O)c1ccn(-c2ccc(Cl)c(Cl)c2)n1`, the INHIBITION is reported as 35.7%.

With `Cc1ccc(NC2CCN(C(=O)c3ccncc3)CC2)nn1`, the INHIBITION is given as -39.7%. As for `Cc1ncccc1Oc1nccnc1C1CCN(C(C)C)CC1`, the INHIBITION is 40.9%. Regarding `Cc1ccc(Oc2cc(F)ccc2O[C@@H]2CCC[C@@H](N)[C@H]2O)cc1`, the INHIBITION was found to be 94.1%.

In the case of `O=C(c1ccc(-n2cccc2)c(F)c1)N1CCCN2CCCC2C1` (configuration not stated), the INHIBITION is -33.9%.

As to `Cc1cc(C(=O)NC(C)Cc2ccccc2Cl)n(C)n1` (configuration not stated), the INHIBITION is reported as -39.3%. The value for `Cc1[nH]ncc1C(C)NCc1ccc(F)cc1` (configuration not stated) was 63.7%; that for `CS(=O)(=O)N1CCC2(CC1)CC(NCc1ccccn1)c1ccccc12` (configuration not stated) was 45.7%. The same measure for `CN1CCN(c2ccc3ccc(C(=O)N4CCCCO4)cn23)CC1`: -12.4%. The value for `C1CCC(c2nnc3sc(C4CCCO4)nn23)C1` (configuration not stated) was 49.4%; that for `COc1c(CNCc2ccc(N3CCCC3)nc2)c(C(C)C)nn1C` was 7.95%; that for `CCN1CCC2(CC1)C(=O)N(c1ccc(C)nc1)CCN2CC(C)C` was 36.4%. For `CCOC(=O)CSc1nnc([C@@H](N)C(C)CC)o1` (some centres not stated), the INHIBITION is given as -30.6%.

Turning to `FC(F)(F)c1ccc2nc([C@H]3CCN(C4CCCCC4)C3)[nH]c2c1`, the INHIBITION was determined as 73.7%. Regarding `CC(C)(C)c1nc(CN2CCOC(Cn3cccn3)C2)no1` (configuration not stated), the INHIBITION stood at -29.1%. The same measure for `CCc1ccccc1NC(=O)c1cccc(N(C)S(C)(=O)=O)c1C`: -15.3%. As to `CCn1cc(NC(=O)C2CCN(CC(=O)NC(C)(C)CC)CC2)cn1`, the INHIBITION amounted to 10%. The value for `O=C([C@@H]1CC[C@@H]2[C@@H](CCN2Cc2cccc(F)c2)O1)N1CCCCO1` was -7.48%. The value for `Cn1ncnc1-c1ccnc(NCCCc2ccncc2)n1` was 94.3%. Take `COCC(O)CNc1ccc(C#N)cc1C(F)(F)F` (configuration not stated): the INHIBITION came to 77.7%. In the case of `O=C(c1ccncc1)N1C[C@@H]2CCN(c3cccnc3)C[C@@H]2C1`, the INHIBITION came to 47.4%. The value for `Cc1cc(C(=O)N2CCCN(Cc3nccn3C)CC2)no1` was 22.3%; that for `Cc1ccc(CNC(=O)CNCC2CCN(CCO)CC2)s1` was 10.6%; that for `O=C(CN1CCCC1Cn1cncn1)NCCOc1ccccc1` (configuration not stated) was 36.1%.

Turning to `Cc1c(C(=O)N2CCC3(CCC(=O)N(CCN(C)C)C3)CC2)ccn1C`, the INHIBITION is 34%. Regarding `CCN1CC(C(=O)N2CCc3cc(C(=O)N(C)C)n(C)c3C2)CCC1=O` (configuration not stated), the INHIBITION is 51.7%. The same measure for `COc1cc(CNC(C)c2cccc(Cl)c2)cc(OC)c1OC` (configuration not stated): 63.7%; for `Cn1cnc(S(=O)(=O)N2CCCC2c2ccnc3nccn23)c1` (configuration not stated): 23.84%. For `CCOC(=O)[C@]12CCCN(Cc3ccco3)C[C@H]1CN(S(C)(=O)=O)C2`, the INHIBITION worked out at 6.67%. The value for `CC(C)CNC(=O)[C@H]1CCS(=O)(=O)[C@@H]2CN(Cc3cccc(Cl)c3)C[C@H]12` was 36.8%; that for `CNC(=O)C1(c2cnccn2)CCCN1C(=O)c1ccc(OC)cc1` (configuration not stated) was 20.8%; that for `CCc1ccc(CNC(=O)c2ccc(N3CCOC3=O)cc2)s1` was 78.2%. As to `c1ccc(Cn2cncn2)c(CNCC2CNc3ccnn3C2)c1` (configuration not stated), the INHIBITION was 36.4%.

As to `Cc1nn(C)c(C)c1C(=O)NC(C)CC(=O)c1cccs1` (configuration not stated), the INHIBITION amounted to 61.4%. The value for `COc1cccc(CNC(=O)c2cccnc2SC(C)C)c1` was 7.27%; that for `CC(=O)N1CCC2(CC1)CN(C(=O)[C@@H]1CSCN1)c1ccc(Cl)cc12` was 30.5%. The same measure for `Cc1nccn1CCC1CCN(c2ccncn2)CC1`: 35.8%; for `Clc1ccccc1CN1CCc2nc(C3CCCNC3)ncc2C1` (configuration not stated): 6.32%. The value for `CC(C)(C)NC(=O)c1ccccc1NC(=O)c1ccncc1` was 30.1%; that for `Cc1cc(C)nc(N2CCCC(c3cccc(-n4ccnc4)n3)C2)n1` (configuration not stated) was 69.3%. With `CC(c1ccco1)n1cc(-c2cc(CN3CCCC3)cs2)nn1` (configuration not stated), the INHIBITION is listed as 5.23%. The same measure for `CN(Cc1noc(C2CC2)n1)C1CCCN(c2cccnn2)C1` (configuration not stated): 5.9%. `CC(C)(C)NC(=O)COc1ccc(CNCc2ccccn2)cc1`: the INHIBITION worked out at -6.39%. The same measure for `CCOCCN1CCN(c2ccc(C#N)cn2)CC1CC` (configuration not stated): 2.91%.

For the compound `CCOCC1CN(C(=O)c2cccnc2)Cc2cnn(C)c21` (configuration not stated), the INHIBITION is on record as -2.35%. The same measure for `CN1CCCC1CNC(=O)CCCOc1ccc(I)cc1` (configuration not stated): 18.625%; for `N#CCCN(Cc1ccccn1)C(=O)Nc1cccc(F)c1`: -27.6%. As to `COc1cccc(CN2CC(=O)N(c3ccccc3C)CC2C)c1OC` (configuration not stated), the INHIBITION was 17.8%. The same measure for `O=C1C[C@H]2[C@@H](CCN2C(=O)c2ccoc2)N1CCN1CCOCC1`: -6.23%. The value for `CC(C)n1cnnc1C1CCCN(S(=O)(=O)CCCC#N)C1` (configuration not stated) was 48.3%; that for `CC1CCc2nc(O)c(C(=O)NCCc3cccs3)cc2C1` (configuration not stated) was -111%. The same measure for `CNC(=O)CS(=O)(=O)C1CCN(S(=O)(=O)c2cccc(Cl)c2C)CC1`: 80%. With `CC(C)=CCN1C[C@@H]2CC[C@H]1CN(C(=O)Cn1c(C)cc(C)nc1=O)C2`, the INHIBITION is listed as -35%.

Turning to `Cc1nn(C)c(C)c1C1CCCN1Cc1nc2ccccc2c(=O)[nH]1` (configuration not stated), the INHIBITION stood at -33.7%.

With `CCOCCC(=O)N(CCC#N)c1ccc(C)c(C)c1`, the INHIBITION was -2.27%. The value for `Cc1nc(CN(C)C2CCN(Cc3ccc4ccccc4n3)C2)no1` (configuration not stated) was 70.1%. With `Cc1nn(-c2ccccc2)cc1C(=O)N1CCCC(n2ccnc2C)C1` (configuration not stated), the INHIBITION came to 27.6%. For `Cc1c(S(=O)(=O)NC2CC2)cc2c(C)cc(=O)n3c2c1CCC3`, the INHIBITION came to -17.1%. The value for `CNC(=O)c1ccc(C(=O)N2CCCCC2Cn2cc(C)cn2)cn1` (configuration not stated) was 24.6%; that for `CN1CCc2[nH]nc(C(=O)N3CCC4(CN(C)C(=O)O4)C3)c2C1` (configuration not stated) was 48.9%; that for `C[C@@H]1CN(C(=O)CCN2CCCC2)CC[C@@]1(O)C1CCOCC1` was 25.4%. The value for `COCCNc1cccc(C2CCCN2)n1` (configuration not stated) was -31%. Turning to `Cc1ncc2c(n1)CCCC2NC(=O)c1ccccc1C(=O)O` (configuration not stated), the INHIBITION is 11.6%. The same measure for `OC(c1cccs1)C1CCN(c2ncccn2)CC1` (configuration not stated): 48%; for `C[C@@H]1CN(Cc2cc(C3CCCCC3)no2)CC[C@]1(C)O`: 61.1%; for `Cc1ccc(CN2CCO[C@@H]3[C@@H](OCc4cccnc4)CC[C@@H]32)o1`: 26.5%.

For `O=C(CSc1ccccn1)NCc1ccc2c(c1)CCC(=O)N2`, the INHIBITION is recorded as 35%. The same measure for `OC1(CNCCc2csc(-c3ncccn3)n2)CCNC1` (configuration not stated): 39.3%. The same measure for `CSC(C)C(=O)NS(=O)(=O)c1ccc(F)c(C(F)(F)F)c1` (configuration not stated): 25%; for `Cc1nc(C)n(CC2CCCN(Cc3noc(C)n3)C2)n1` (configuration not stated): 56.6%; for `O=C(CCC1CCCC1)N1CCC(c2cc3ncccc3c(O)n2)CC1`: 55.6%. As to `CNC(=O)c1ccc(CNc2ccncc2Cl)cc1`, the INHIBITION worked out at 57.7%. With `COCC1CN(C(=O)c2ccccn2)Cc2nccn2C1` (configuration not stated), the INHIBITION is 11.5%. `COC[C@@]12CCC[C@@H]1CN(C(=O)COc1ccccc1OC)C2`: the INHIBITION is 19.5%. For the compound `COCCO[C@@H]1CCN(c2cc(OC)ncn2)[C@H]1Cc1cnn(C)c1`, the INHIBITION is reported as 14.6%. The value for `Cn1cnc2c1CCN(Cc1c(Cl)ccc3cccnc13)C2` was -20.8%; that for `CN(Cc1ccn[nH]1)C(=O)CCC(=O)NC1CCCC1` was 31.2%. The value for `CC(C)NC(=O)C1CN(C(=O)c2ccccc2)CC12CCOCC2` (configuration not stated) was 29.9%; that for `COCC(=O)N1CC(c2ccnc(Nc3cc(C(F)(F)F)ccn3)n2)C1` was -12.3%.

Take `CCN(c1ccc(C(=O)NCCCN2CCCC2)cc1)S(=O)(=O)CC`: the INHIBITION turned out to be -7.11%. The same measure for `Cc1cc(CN2CC[C@H]3C(=O)N(c4cccnc4)CCO[C@H]3C2)no1`: 53.2%; for `c1cnc(-c2noc(C3CN(Cc4ccc5c(c4)CCO5)C3)n2)nc1`: 27.5%. As for `CC(C)n1cc(S(=O)(=O)N2CCCC(N3CCCCC3)C2)cn1` (configuration not stated), the INHIBITION is 2.4%.

As for `Cc1cc(-c2ccc(=O)n(C3CCN(S(C)(=O)=O)CC3)n2)c(C)o1`, the INHIBITION stood at -8.58%.

`Cc1ccc(OCCNC(=O)C(C)n2cncn2)cc1` (configuration not stated): the INHIBITION was 8.47%. The value for `O=C(O)C1(Oc2ccc(Cl)cc2)CCN(C2CCOCC2)CC1` was 24.7%. The same measure for `CN(C)C1COC2(CCN(Cc3ccncc3)CC2)C1` (configuration not stated): 29.9%. The same measure for `CSCCC(=O)N[C@H]1CC[C@H](Nc2nccc(-c3ccncc3)n2)C1`: 0.923%; for `CN(C)c1nc(N)nc(CN2CCCC2c2cccs2)n1` (configuration not stated): 70%; for `O=C(Cc1cccs1)NCC1(O)CCSCC1`: -24.5%. Turning to `CN1CC(=O)N(c2cccc(F)c2)CC12CCN(Cc1cnn(C)c1)C2` (configuration not stated), the INHIBITION was determined as 18.2%. The value for `COc1ccccc1C(=O)N1CCCC1c1ncc2c(n1)CCNC2` (configuration not stated) was 26.3%. On to `Cc1cccc(C2(C(=O)NS(=O)(=O)c3cnn(C)c3)CCCC2)c1`, for which the INHIBITION is reported as 53.5%.

For the compound `CN(Cc1ccncn1)C(=O)CCC(=O)NC1CCCC1`, the INHIBITION amounted to 39.4%. Regarding `CN(C)CCO[C@H]1CN(C(=O)c2cscn2)[C@@H]2COC[C@H]12`, the INHIBITION is -16.1%. The same measure for `COCC1CN(C(=O)Cc2ccsc2)Cc2c1cnn2C` (configuration not stated): 46.2%. The same measure for `O=C(C1CCC1)N1C[C@@H](c2ccsc2)[C@@H]2CN(C3CCCCC3)CC[C@@H]21`: 32.3%; for `Cc1cc2ccccc2n1CC(=O)NCC(=O)N1CCOCC1`: 8.41%. The value for `CNc1cccc(CC2COCCN(C(=O)c3cncs3)C2)n1` (configuration not stated) was 16.35%.
